The record followed here is PubChem BioAssay (EPA / NIEHS).

Each structure is given as a SMILES string. Activity calls are given as the source filed them. How the source made its calls: active means hit-call score of the fitted dose curve at least 0.9, where 1 is the maximum; inactive means score below 0.9.

This assay in a line: CCTE_Shafer_MEA_acute_firing_rate_mean: CCTE's Neural Acute Assay for Mean Firing Rate, Shafer Lab (AID 2284009). As for the experimental part: CCTE_Shafer_MEA_acute assay is conducted using Axion Biosystems 48 well microelectrode array (MEA) plates and Maestro recording system. Each well of the MEA plate contains a grid of 16 microelectrodes embedded in the culture surface. Electrically active cells, such as neurons, can be cultured over the electrodes, and electrical activity in these cells can be recorded extracellularly. The spontaneous firing of neurons is captured from each electrode on a microsecond timescale providing both temporally and spatially precise data. […] The CCTE_Shafer_MEA_acute assay uses primary cultures of rat cortical neurons. As these cultures mature over time, neural networks develop functional activity and form cohesive networks in which electrical activity can be highly coordinated. Baseline 40-minute recordings are made on days post-plating 13 or 15, followed by a secondary 40-minute recording after chemical exposure.CCTE_Shafer_MEA_acute_firing_rate_mean is a component of the CCTE_Shafer_MEA_acute assay. It measures the frequency number of spikes (action potential firings) as the total number of spikes divided by the length of the recording in a microelectrode array (MEA) using Axion Biosystems Maestro 768 channel amplifier with the AxIS adaptive spike detector. The firing rate is divided by the number of electrodes to report a well-mean value. The recordings before and after chemical treatment are used to calculate a percent change in the mean firing rate in each well.Data from the assay component CCTE_Shafer_MEA_acute_firing_rate_mean was analyzed into 1 assay endpoint. This assay endpoint, CCTE_Shafer_MEA_acute_firing_rate_mean, was analyzed in the negative analysis fitting direction relative to DMSO as the negative control and baseline of activity. Using a type of functional reporter, gain or loss-of-signal activity can be used to understand electrical activity.
Spontaneous activity in the cortical cultures was recorded using an Axion Biosystems Maestro 768 channel amplifier and Axion Integrated Studios (AxIS) v1.8 (or later) software. The amplifier recorded from all channels simultaneously (gain = 1200 x; sampling rate = 12.5 kHz/channel): raw signals were filtered with a Butterworth band-pass filter (300-5000 Hz), which filters out slower local field potentials leaving only fast potentials, i.e., "spikes", arising from extracellular currents associated with action potentials (Pine 2006; Wheeler and Nam 2011). On-line spike detection of filtered signals was conducted with the AxIS adaptive spike detector, using a threshold of 8x the root mean squared (rms) noise on each channel. Any electrodes with rms noise levels greater than 5 uV were grounded (e.g., no data were recorded). Once grounded, an electrode was grounded for the duration of the experiment. All recordings were conducted at 37 C. Wells were deemed usable if on the day of the exposure >/= 10 electrodes were active (defined as >/= 5 spikes/min). On DIV 13 or 15, a minimum of three wells from one cortical culture preparation were treated with each compound (0.03-40 uM). Prior to recording baseline activity, each mwMEA plate was placed in the Maestro at 37 C and allowed to sit for 20 min while firing rates stabilized. Baseline activity (40 min) was recorded before the addition of each compound. An additional 40 min of spontaneous activity was recorded in the presence of each compound. Changes in network parameters relative to baseline were assessed following compound treatment.
`CC(C)(C)c1ccccc1OP(=O)(Oc1ccccc1)Oc1ccccc1`: the AC50 (commonly the concentration giving half of the maximal activity seen) is 1330 nM (active). In the case of `O=C(O)C1C(C(=O)O)C2(Cl)C(Cl)=C(Cl)C1(Cl)C2(Cl)Cl` (stereo unspecified), the compound was classed as inactive. The same measure, in the same setting: as for `COCCOCCO`, the entry is “inactive”. As to `CCOP(=S)(Oc1ccc([N+](=O)[O-])cc1)c1ccccc1` (stereo unspecified), the AC50 was 25000 nM (active). With `CCC(C)(C)c1ccc(O)cc1`, the half-maximal activity concentration (AC50) is 186 nM (active). Consider `[N-]=[N+]=[N-]`, for which the compound was classed as inactive.

Consider `Cc1ccc(N)cc1N`, for which the outcome was inactive.

As for `ClC1=C(Cl)C2(Cl)C3C(Cl)C(Cl)CC3C1(Cl)C2(Cl)Cl` (stereo unspecified), the result was inactive.

As to `Nc1ccc2ccccc2c1`, the AC50 was 109 nM (active).

`CC(Cl)(Cl)C(=O)O`: the result was inactive. Turning to `CCCCC(CC)COP(=O)(Oc1ccccc1)Oc1ccccc1` (stereo unspecified), the concentration at half-maximal activity (AC50) was 15000 nM (active). As for `ClC(Cl)(Cl)c1ccccc1`, the compound was classed as inactive.

`c1ccc2c(c1)Nc1ccccc1S2`: the AC50 is 4450 nM (active). Consider `CCOc1ccc(C(C)(C)COCc2cccc(Oc3ccccc3)c2)cc1`, for which the compound was called inactive.

`COP(=O)(CCC(=O)NCO)OC`: the call was inactive. Still for that read-out and setting: as for `CCC1(c2ccccc2)C(=O)N=C(O)NC1=O` (stereo unspecified), the entry is “inactive”.
